The target of assay [1] is Tumor necrosis factor (Homo sapiens) (UniProt P01375). The assay can be described thus: qHTS assay to identify small molecules that stimulate Tumor Necrosis Factor-alpha (TNF-alpha) secretion (AID 651757; active = well fitted curve in the direction sought with a large enough effect in the signal ratio; the % refers to the signal ratio; also: 0% is about no effect). To be noted: Human cells, HTRF 665/615 ratio; series mostly up to 92.2 µM. Summed up:
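THP-1 cells were exposed to compounds for 17 hrs at 37 C, after which secreted TNF-alpha was measured by homogeneous HTRF (TR-FRET) using cryptate- and XL665-labeled anti-TNF-alpha antibodies, read after 3 hr at room temperature.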
A general note: Quantitative high-throughput screening tests each substance at several concentrations.

Assay [2] in a line: qHTS assay for environmental chemicals that activate the Aryl hydrocarbon Receptor (AhR) signaling pathway (AID 651777). Also: % of control where 0% means no effect; nearly all actives have a fitted effect of over 15% in size. The following applies: 1A2-DRE human hepatoma cells, luciferase, 24 h; activation: active compounds read high. The method, boiled down: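 Human hepatoma 1A2-DRE cells stably carrying a DRE/CYP1A2 promoter–luciferase reporter, 1,200 cells/well, exposed to compound 24 hr at 37 C. Luciferase read by One-Glo luminescence after 30 min at room temperature; increased signal marks AhR activation.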

In assay [3] the target is Peroxisome proliferator-activated receptor alpha (Homo sapiens) (UniProt Q07869). The assay can be described thus: qHTS assay for small molecule agonists of the peroxisome proliferator-activated receptor alpha (PPARalpha) signaling pathway (AID 651778). Also: % of control where 0% means no effect. To be noted: PathHunter PPARalpha complementation, chemiluminescence, 6 h; active compounds read high. The method, boiled down:
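Chemiluminescence from complemented enzyme reported PPARalpha activation in cells after 6 hr of compound treatment at 37 C. The detection reagent was incubated for 60 min at room temperature, and compounds were scored as agonists.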

The nature of assay [4]: qHTS for compounds that reverse cellular toxicity of Amyloid beta (A-beta) peptide in yeast: LOPAC Validation Assay (AID 720559).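 Also: plate controls were DMSO for no effect and equimolar ferric chloride plus clioquinol rescue for full effect.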 The following applies: yeast expressing A-beta; series mostly up to 46.1 µM. Summed up: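 Activity is expressed relative to DMSO and an equimolar ferric chloride/clioquinol mix. Compounds were pinned into medium with A-beta-expressing yeast, grown 48 hr at 30 C, then read by absorbance at 600 nm.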

Assay [5] can be described thus: qHTS for Activators of Parkin Expression: LOPAC Validation Assay (NLuc Reporter) (AID 720572;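 also: 0% = DMSO and 100% = positive control compound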). The following applies: Parkin promoter NanoLuc reporter cells, luminescence; series mostly up to 46.1 µM. The method, boiled down:
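Parkin promoter-driven FLuc/NLuc neuronal reporter cells; 24 h plating, 7-pt dose response, 24 h at 37 C/5% CO2; FLuc then NanoLuc reagent, 10 min each, luminescence; DMSO/positive control normalized.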

Assay [6] is described as follows: qHTS for Activators of Parkin Expression: LOPAC Validation Assay (FLuc Reporter) (AID 720573;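 also: 0% = DMSO and 100% = positive control compounds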). The following applies: Cell line, PRKN promoter firefly luciferase reporter; series mostly up to 46.1 µM. The method, boiled down:
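A neuronal cell line harbouring FLuc and NLuc reporters behind the Parkin promoter was exposed to compounds for 24 h. Firefly luciferase signal, measured after 10 min with detection reagent, was scaled to DMSO and positive-control wells.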

Assay [7] in a line: qHTS assay for small molecule agonists of the antioxidant response element (ARE) signaling pathway measured by Nrf2-dependant transcriptional activity (AID 720636; active = well fitted curve in the direction sought with a large enough effect in the repeat runs; an effect the other way counts as inactive or inconclusive; also: % of control where 0% means no effect). To be noted: ARE-luc HepG2, Nrf2 luciferase reporter, 16 h; series mostly up to 92.4 µM. Summed up:
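ARE-luc HepG2 cells carrying an Nrf2-responsive luciferase reporter, in medium with 1% dialyzed FBS, exposed to compound for 16 hr at 37 C, 5% CO2. Luminescence read 30 min after ONE-Glo addition.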

The nature of assay [8]: qHTS assay for small molecule antagonists of the retinoid-related orphan receptor gamma (ROR-gamma) signaling pathway - cell viability counter screen (AID 720652; active = well fitted curve in the direction sought with a large enough effect in the repeat runs; an effect the other way counts as inactive or inconclusive;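 also: compound exposure lasted 16 hr before ATP read; % is scaled to controls: 0 for no effect and ±100 for the full control effect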). To be noted: RORgamma reporter cell line viability counter screen; series mostly up to 92.2 µM. Summed up:
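Counter screen in CHO cells carrying TET-inducible ROR-gamma and an ROR response element-luciferase reporter; cells plated 5 hr, compound pinned, doxycycline added, then 16 hr at 37 C. Viability read as intracellular ATP by CellTiter-Glo luminescence.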

The nature of assay [9]: qHTS assay for small molecule agonists of the antioxidant response element (ARE) signaling pathway measured by Nrf2-dependant transcriptional activity - cell viability counter screen (AID 720653; active = well fitted curve in the direction sought with a large enough effect in the repeat runs; an effect the other way counts as inactive or inconclusive; also: % is scaled to controls: 0 for no effect and ±100 for the full control effect). The following applies: ARE-bla HepG2 viability, CellTiter-Glo ATP luminescence, 16 h; max response: active compounds read low. Summed up: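 Cytotoxicity counter screen: intracellular ATP quantified by CellTiter-Glo luminescence in the same ARE-bla HepG2 plates, after 16 h compound exposure and a 2 h beta-lactamase substrate step.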

Assay [10] concerns the target T1, Hexokinase-4 (Homo sapiens) + Glucokinase regulatory protein (Homo sapiens) (UniProt P35557+Q14397). Description: qHTS assay for inhibitors of recombinant human GCK-GKRP interaction: Diaphorase-coupled assay (AID 743205). To be noted: G6PDH/diaphorase resorufin fluorescence; series mostly up to 57.5 µM. Summed up: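 Inhibitors of the GCK–GKRP complex relieve GKRP suppression of GCK, detected through a G6PDH–diaphorase cascade reducing resazurin. Human GST-GCK and FLAG-GKRP are used at 10 nM with 5 mM glucose and 0.4 mM ATP.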

Assay [11] deals with T1, Hexokinase-4 (Homo sapiens) + Glucokinase regulatory protein (Homo sapiens). Description: qHTS assay for inhibitors of recombinant human GCK-GKRP interaction: HTRF assay (AID 743207).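 Also: 0% = DMSO with GCK present and -100% = DMSO wells lacking GCK.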 To be noted: recombinant GCK-GKRP HTRF binding, 60 min, with sorbitol-6-phosphate; series mostly up to 57.5 µM. The method, boiled down: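 Steps: dispense GCK–GKRP complex (5 nM each, GST- and FLAG-tagged) with 2 uM S6P; pin in compounds; add XL665/Eu-cryptate-labelled antibodies; incubate 60 min at room temperature; read time-resolved FRET at 665 and 615 nm.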

Assay [12] is described as follows: qHTS Assay for Identifying Gametocytocidal Compounds (AID 743244).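 Also: % is scaled to controls: 0 for no effect and ±100 for the full control effect; actives lower the fluorescent signal which means gametocytes are killed.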 The following applies: P. falciparum 3D7 stage III-V gametocytes, alamarBlue, 72 h; max response: active compounds read low. Summed up:
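Late gametocytes (III–V), P. falciparum 3D7; 72 h drug, then 24 h alamarBlue; resazurin reduction read by fluorescence.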

Assay [13] can be described thus: qHTS assay for cell viability of HEK293 cells (AID 743288). Also: % is scaled to controls: 0 for no effect and ±100 for the full control effect; nearly all actives have a fitted effect of over 50% in size. The following applies: ATP luminescence (CellTiter-Glo), 18 h; max response: active compounds read low. Summed up: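 The Tox21 protocol used parental HEK293 cells treated for 18 h at 37 C with compounds delivered by pintool; ATP-coupled luminescence after 30 min at room temperature gave viability.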
Assay [14] can be described thus: qHTS assay for cell viability of the p53RE-bla HCT-116 cell line (AID 743292). Also: % is scaled to controls: 0 for no effect and ±100 for the full control effect; nearly all actives have a fitted effect of over 55% in size. To be noted: p53RE-bla HCT-116 viability, ATP luminescence, 16 h; series mostly up to 95 µM. The method, boiled down: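 CellSensor p53RE-bla HCT-116 cells (4,000/well) pre-incubated 5 h at 37 C, then exposed to compounds in DMSO for 16 h at 37 C. Viability read as ATP content by CellTiter-Glo luminescence after 30 min at room temperature.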

Assay [15] deals with Tyrosine-protein kinase Yes (Homo sapiens) (UniProt P07947). The assay can be described thus: qHTS for small molecule inhibitors of Yes1 kinase: Primary Screen (AID 686947).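 Also: plate controls were DMSO with enzyme for no effect and no-enzyme DMSO wells for full effect; nearly all actives have a fitted effect of over 60% in size.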 To be noted: Yes1 kinase biochemical qHTS inhibition; series mostly up to 76.9 µM. The method, boiled down: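 ADP-Glo luminescence readout; final 4 nM Yes1, 0.1 mM ATP, 0.3 mg/mL poly(E4Y), Tris pH 7.5, MgCl2, DTT, Brij-35. 20 min compound preincubation, 60 min reaction at RT. Normalized to DMSO wells with and without enzyme.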

Assay [16] is described as follows: qHTS for small molecule inhibitors of Yes1 kinase: Counter Assay (AID 686950).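 Also: no kinase present so only ADP-Glo detection of a fixed ADP amount is tested; luminescence from ADP-Glo reporting ADP in a fixed ATP and ADP mixture; 0% = DMSO wells with ATP plus ADP and -100% = ATP-only wells without ADP.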 The following applies: series mostly up to 76.9 µM. Summed up:
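Luminescence read-out from ADP-Glo quantifies a fixed ADP amount (0.02 mM ADP with 0.08 mM ATP) after 60 min at room temperature; signal is normalized between DMSO wells with ATP/ADP and with 0.1 mM ATP alone.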

Assay [17] concerns the target Nuclear receptor ROR-gamma (Homo sapiens) (UniProt P51449). The assay can be described thus: qHTS assay for small molecule antagonists of the retinoid-related orphan receptor gamma (ROR-gamma) signaling pathway (AID 651802). Also: % is scaled to controls: 0 for no effect and ±100 for the full control effect; nearly all actives have a fitted effect of over 60% in size. The following applies: ROR-gamma antagonist cell reporter assay; series mostly up to 92.2 µM. The method, boiled down:
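CHO cells carrying TET-inducible ROR-gamma and an ROR response element–luciferase reporter were exposed to compound, then induced with doxycycline. After 16hr at 37C, luminescence was read; lower signal indicates antagonism.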

A short description of assay [18]: qHTS assay for small molecule disruptors of the mitochondrial membrane potential - 5 hr assay (AID 651755; calls by dose curve; also: nearly all actives have a fitted effect of over 40% in size; also: potency is read from the fitted curve at half-maximal effect). The following applies: JC-1-type ratio dye; series mostly up to 92.2 µM. The method, boiled down: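 HepG2, 2,000 cells/well, overnight attach; cpd or DMSO 5 hr, 37C/5% CO2; Mito-MPS 30 min 37C; fluor 490/535 + 540/590 nm.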
Assay [19] in a line: qHTS assay to identify small molecules that stimulate interleukin-8 (IL-8) secretion (AID 651758; active = well fitted activation curve with a large enough effect in the signal ratio; the % refers to the signal ratio; also: 0% is about no effect). The following applies: HTRF ratio (665/615); series mostly up to 92.2 µM. The method, boiled down:
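Secreted IL-8 measured by TR-FRET sandwich (cryptate and XL665 antibodies) from THP-1 cells exposed to compound overnight (16 hrs, 37 C).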

Assay [20] can be described thus: qHTS assay for small molecule disruptors of the mitochondrial membrane potential - 1 hr assay (AID 651754; calls by dose curve; also: potency is read from the fitted curve at half-maximal effect; nearly all actives have a fitted effect of over 35% in size). The method, boiled down:
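HepG2 cells, attached overnight at 37C, were exposed to compound or DMSO vehicle for 1 hr at 37C, 5% CO2, then stained with Mito-MPS dye for 30 min. Red aggregate versus green monomer fluorescence reports membrane potential.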

Where “and” joins values, the source holds several entries; their conditions need not be identical. Equal entries are not always repeated. Values without a mark were called inactive. Records with an inconclusive call do not appear. Calls of active or inactive are those of the source. Unless noted, calls follow the shape of the dose curve; as a rule, active = well fitted curve in the direction sought with a large enough effect; inconclusive = small, poorly fitted or top-dose-only effect, or another doubt; inactive = no such curve, though single readings can be large; an effect the other way counts as inactive or inconclusive.

Chain of Tyrosine-protein kinase Yes (Homo sapiens) (P07947 whole entry, looked up): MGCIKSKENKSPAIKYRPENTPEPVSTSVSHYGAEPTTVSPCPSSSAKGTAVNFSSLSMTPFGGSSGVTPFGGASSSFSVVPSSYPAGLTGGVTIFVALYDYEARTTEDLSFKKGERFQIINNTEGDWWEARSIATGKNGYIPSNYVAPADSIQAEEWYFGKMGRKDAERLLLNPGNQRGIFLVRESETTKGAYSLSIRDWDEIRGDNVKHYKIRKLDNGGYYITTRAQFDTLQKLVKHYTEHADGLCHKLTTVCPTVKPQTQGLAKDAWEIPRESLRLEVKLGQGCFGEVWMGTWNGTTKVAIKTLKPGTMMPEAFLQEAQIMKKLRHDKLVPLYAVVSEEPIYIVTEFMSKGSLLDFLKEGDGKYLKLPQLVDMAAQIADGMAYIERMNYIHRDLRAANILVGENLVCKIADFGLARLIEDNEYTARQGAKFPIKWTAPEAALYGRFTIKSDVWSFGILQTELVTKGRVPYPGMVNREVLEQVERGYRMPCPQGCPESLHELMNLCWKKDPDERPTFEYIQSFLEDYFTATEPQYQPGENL
Chain of Peroxisome proliferator-activated receptor alpha (Homo sapiens) (Q07869 whole entry, looked up): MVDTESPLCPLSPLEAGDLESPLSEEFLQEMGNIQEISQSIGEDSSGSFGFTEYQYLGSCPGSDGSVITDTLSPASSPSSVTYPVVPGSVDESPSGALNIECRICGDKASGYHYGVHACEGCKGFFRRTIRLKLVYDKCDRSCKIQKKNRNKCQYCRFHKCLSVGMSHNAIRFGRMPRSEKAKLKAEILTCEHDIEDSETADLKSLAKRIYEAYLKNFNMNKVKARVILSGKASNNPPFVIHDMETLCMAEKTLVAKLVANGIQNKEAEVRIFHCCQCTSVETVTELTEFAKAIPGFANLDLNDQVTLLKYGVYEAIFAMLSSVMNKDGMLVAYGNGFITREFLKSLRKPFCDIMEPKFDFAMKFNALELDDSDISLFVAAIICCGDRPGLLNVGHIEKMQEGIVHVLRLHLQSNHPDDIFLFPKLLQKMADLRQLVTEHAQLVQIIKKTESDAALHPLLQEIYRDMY
T1 sequence (P35557 whole entry, looked up): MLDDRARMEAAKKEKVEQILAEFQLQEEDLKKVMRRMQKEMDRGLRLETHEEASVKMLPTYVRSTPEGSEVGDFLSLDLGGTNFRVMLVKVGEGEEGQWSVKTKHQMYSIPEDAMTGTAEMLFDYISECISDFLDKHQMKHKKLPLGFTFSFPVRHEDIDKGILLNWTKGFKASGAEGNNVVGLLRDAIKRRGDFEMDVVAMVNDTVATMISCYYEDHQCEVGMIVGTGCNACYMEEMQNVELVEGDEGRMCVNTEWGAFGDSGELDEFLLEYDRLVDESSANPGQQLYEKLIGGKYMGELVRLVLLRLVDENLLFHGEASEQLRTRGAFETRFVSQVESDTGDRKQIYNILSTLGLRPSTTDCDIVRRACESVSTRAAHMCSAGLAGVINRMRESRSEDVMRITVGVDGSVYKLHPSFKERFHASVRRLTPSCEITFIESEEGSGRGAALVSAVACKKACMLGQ
T1 sequence (Q14397 whole entry, looked up): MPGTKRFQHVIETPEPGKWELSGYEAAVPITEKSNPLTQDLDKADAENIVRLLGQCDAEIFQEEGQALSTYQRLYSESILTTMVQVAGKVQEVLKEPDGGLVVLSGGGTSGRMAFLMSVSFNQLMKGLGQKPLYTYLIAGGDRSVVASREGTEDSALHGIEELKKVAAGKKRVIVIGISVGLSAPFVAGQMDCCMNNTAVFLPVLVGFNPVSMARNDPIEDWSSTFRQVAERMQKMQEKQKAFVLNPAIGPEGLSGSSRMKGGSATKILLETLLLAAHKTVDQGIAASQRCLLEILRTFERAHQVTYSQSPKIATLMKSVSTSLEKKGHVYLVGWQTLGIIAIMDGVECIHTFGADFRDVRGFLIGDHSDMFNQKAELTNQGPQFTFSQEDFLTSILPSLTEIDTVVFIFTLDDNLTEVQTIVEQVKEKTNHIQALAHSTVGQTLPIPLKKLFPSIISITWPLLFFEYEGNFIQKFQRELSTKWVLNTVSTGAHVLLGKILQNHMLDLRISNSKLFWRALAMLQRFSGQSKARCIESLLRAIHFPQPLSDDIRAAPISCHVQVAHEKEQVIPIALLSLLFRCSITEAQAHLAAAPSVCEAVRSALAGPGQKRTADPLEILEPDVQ
Chain of Tumor necrosis factor (Homo sapiens) (P01375 whole entry, looked up): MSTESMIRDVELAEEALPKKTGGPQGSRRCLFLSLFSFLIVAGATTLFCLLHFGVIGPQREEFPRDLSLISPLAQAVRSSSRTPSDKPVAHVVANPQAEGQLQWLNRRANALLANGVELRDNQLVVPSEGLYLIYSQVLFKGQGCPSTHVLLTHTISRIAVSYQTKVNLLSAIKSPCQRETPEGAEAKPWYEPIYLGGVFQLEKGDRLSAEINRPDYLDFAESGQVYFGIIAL
Chain of Nuclear receptor ROR-gamma (Homo sapiens) (P51449 whole entry, looked up): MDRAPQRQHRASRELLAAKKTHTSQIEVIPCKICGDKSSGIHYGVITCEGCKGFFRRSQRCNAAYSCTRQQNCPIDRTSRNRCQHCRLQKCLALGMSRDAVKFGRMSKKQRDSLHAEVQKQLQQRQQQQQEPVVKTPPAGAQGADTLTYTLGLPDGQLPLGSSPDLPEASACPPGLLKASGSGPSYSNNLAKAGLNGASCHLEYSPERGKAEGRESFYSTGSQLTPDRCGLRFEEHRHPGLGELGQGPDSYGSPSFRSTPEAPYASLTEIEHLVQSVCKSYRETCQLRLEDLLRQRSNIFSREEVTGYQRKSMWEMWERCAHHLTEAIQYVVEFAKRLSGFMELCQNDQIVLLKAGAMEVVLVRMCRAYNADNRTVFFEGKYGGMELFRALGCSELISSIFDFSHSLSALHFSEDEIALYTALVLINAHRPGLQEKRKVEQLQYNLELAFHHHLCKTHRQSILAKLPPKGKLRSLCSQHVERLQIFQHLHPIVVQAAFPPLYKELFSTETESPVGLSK

In the case of `CC(=O)O[C@]1(C(C)=O)CC[C@H]2[C@@H]3C=C(Cl)C4=CC(=O)[C@@H]5C[C@@H]5[C@]4(C)[C@H]3CC[C@@]21C`, the result in [1], in assay [4], in assay [10] and in assay [11] was inactive. Also, in assay [2], the activation is 1.28% and -0.271%. Besides, the max response in [3] was 0.54% and -4.74%; in [9], -29.6% and -20.9%; in assay [12], 5.83%; in [13] it was -22.8%. The Potency result in assay [5], in assay [6], in assay [7], in assay [8] and in [14] was “inactive” in each case.
Regarding `CO[C@H]1C=CC=C(C)C(=O)NC2=CC(=O)C(NCCN(C)C)=C(C[C@@H](C)C[C@H](OC)[C@@H](O)[C@@H](C)C=C(C)[C@@H]1OC(N)=O)C2=O`, the Potency result in assay [15] is “inactive”. In addition, the molecule was called inactive in assay [16].
For the molecule `COc1cccc2c1CCCC2CCCN1CCN(C2CCCCC2)CC1` (stereo unspecified), the Potency entry in assay [15] is “inactive”. Besides, the outcome in assay [16] was inactive.
For `CCn1cc(C(=O)O)c(=O)c2ccc(C)nc21`, the max response is -3.78% and -0.0141% in assay [3]; 11.7% and 3.46% in [9]; 5.72% and 15.6% in assay [12]; 1.7% and -2.87% in assay [13]. In addition, the Potency result in assay [17], in assay [5], in assay [6], in assay [7], in assay [8] and in assay [14] was “inactive” each time. Besides, the molecule was classed as inactive in [4].
As to `O=C(CCCCCCC(=O)Nc1ccccc1)NO`, in assay [15], the Potency result is “inactive”.
Regarding `O=C(O)c1cc(-c2ccccc2)nc2ccccc12`, the activation in assay [2] was 4.06%. For the same molecule, the max response in assay [3] was -3.44%; in assay [9], -16.1%; in assay [12] it was 4.65% and 33.8%; in [13] it was -15%. Also, the Potency entry in assay [14] is “inactive”.
Take `CO[C@H]1C[C@@H]2CC[C@@H](C)[C@@](O)(O2)C(=O)C(=O)N2CCCC[C@@H]2C(=O)O[C@H]([C@H](C)C[C@@H]2CC[C@H](OCCO)[C@H](OC)C2)CC(=O)[C@H](C)C=C(C)[C@@H](O)[C@@H](OC)C(=O)[C@H](C)C[C@H](C)C=CC=CC=C1C`: the Potency result in [15] is “inactive”. The molecule was called inactive in assay [16].
On to `O=c1[nH]cnc2c1ncn2[C@H]1CC[C@@H](CO)O1`, for which the Potency result in [18], in assay [17], in assay [7], in [8] and in assay [14] was “inactive” in each case. In addition, the result in [1] and in [19] was inactive. For the same molecule, the activation in assay [2] was -1.42% and 4.55%. Moreover, the max response was -3.68% and -4.63% in assay [3]; 7.68% and 6.47% in [9]; -6.96% in assay [12]; -8.26% and -9.92% in [13].
Turning to `O=c1c(O)c(-c2ccc(O)cc2)oc2cc(O)cc(O)c12`, the Potency was 5.31 µM (active) in assay [20] and 8.41 µM (active) in assay [18]. The max response is -3% and -2.05% in assay [3]; -6.13% and -4.97% in assay [9]; 3.99% and -0.18% in assay [13]. Besides, the Potency result in assay [14] was “inactive”.

These data come from PubChem BioAssay (NCATS).
